From PubChem BioAssay (Tox21)
Results filed as inconclusive are left out. Values without a mark were called inactive. Active and inactive are the calls of the source. Calls come from the whole dose curve.

experiment: qHTS assay for small molecules that induce genotoxicity in human embryonic kidney cells expressing luciferase-tagged ATAD5 - cell viability (AID 651634); details: HEK293T ATAD5-luc cells viability, CellTiter-Fluor, 15.5 h; series mostly up to 83.3 µM; activity, negative = cytotoxicity: at the top concentration; note: nearly all actives have a fitted effect of over 25% in size
Procedure, shortened: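 15.5 hr compound or vehicle exposure of HEK293T cells expressing luciferase-tagged ATAD5 at 37C; live-cell protease activity is read by fluorescence after 30 min of CellTiter-Fluor.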
% is set by controls: 0 for no effect and ±100 for the full control effect.

Going from `COc1nc(N)nc2c1ncn2[C@@H]1O[C@H](CO)[C@@H](O)[C@@H]1O` to `COC(=O)[C@@H](N)Cc1ccc(O)c(O)c1`, the “activity, negative = cytotoxicity” value falls from 6.41% to -3.96%.

Compared with `CC(C)(C)NCCNC(C)(C)C`, `CC(C)CNCC(C)C` is lower in “activity, negative = cytotoxicity” value: 17% for the first, 6.27% for the second.

Compared with `CCSC(=O)N(CC(C)C)CC(C)C`, `CC(C[N+](C)(C)C)OC(N)=O` (stereo not given) is higher in “activity, negative = cytotoxicity” value: 5.43% for the first, 10.1% for the second.

Going from `CC1(C)CO[C@@H](CC(=O)O)CN1` to `CCN1CCC[C@H]1CNC(=O)c1c(O)c(Cl)cc(Cl)c1OC`, the “activity, negative = cytotoxicity” value falls from 17.1% to 9.45%.

Going from `O=C1NC(=O)[C@@]2(CCOc3ccc(F)cc32)N1` to `CCCN(CCC)CCc1cccc2c1CC(=O)N2`, the “activity, negative = cytotoxicity” value rises from 5.29% to 26.2%.

Going from `N[C@H]1CN(c2c(F)cc3c(=O)c(C(=O)O)cn(C4C[C@H]4F)c3c2Cl)CC12CC2` (stereo not given in full) to `COc1ccc2c(c1)c(CC(=O)OCC(=O)O)c(C)n2C(=O)c1ccc(Cl)cc1`, the “activity, negative = cytotoxicity” value falls from 11.8% to -4.3%.

Going from `CCCCCCCCCCCCN(CCCCCCCCCCCC)CCCCCCCCCCCC` to `CC/C=C\CC/C=C/C(OCC)OCC`, the “activity, negative = cytotoxicity” value falls from 14.7% to 9.15%.

Going from `O=C(O)CCCc1ccccc1` to `NC(=O)Nc1ccccc1`, the “activity, negative = cytotoxicity” value falls from 20.2% to 15%.

Going from `O=C(O)c1ccccc1OP(=O)(O)O` to `CC(=O)c1ccccc1O`, the “activity, negative = cytotoxicity” value rises from 2.07% to 8.13%.

Going from `C=CCS(=O)(=O)O` to `CCOC(=O)c1cccc(N)c1`, the “activity, negative = cytotoxicity” value rises from 5.23% to 16%.

Compared with `CN(C(=O)c1c(O)c2ccccc2n(C)c1=O)c1ccccc1`, `NC(=O)COCCN1CCN(C(c2ccccc2)c2ccc(Cl)cc2)CC1` (stereo not given) is lower in “activity, negative = cytotoxicity” value: 0.629% for the first, -13.2% for the second.

Compared with `CCC(=O)OC(C)c1ccccc1` (stereo not given), `N[C@H](C(=O)O)c1ccc(O)cc1` is higher in “activity, negative = cytotoxicity” value: 8.42% for the first, 10% for the second.

Compared with `CCCc1cc(C(N)=S)ccn1`, `CCCN1CCCC[C@H]1C(=O)Nc1c(C)cccc1C` is higher in “activity, negative = cytotoxicity” value: 14.4% for the first, 15.8% for the second.

Going from `Nc1cc(=O)[nH]c(N)n1` to `N=C(N)c1ccc(OCCCOc2ccc(C(=N)N)cc2)cc1`, the “activity, negative = cytotoxicity” value falls from -9.19% to -18.6%.

With `COCCc1ccc(OCC(O)CNC(C)C)cc1` (stereo not given) the Potency was “inactive”.
For `CO[Si](CCCOCC1CO1)(OC)OC` (stereo not given), the Potency was “inactive”.
In the case of `COc1c(N2C[C@@H]3CCCN[C@@H]3C2)c(F)cc2c(=O)c(C(=O)O)cn(C3CC3)c12`, the Potency is reported as “inactive”.
In the case of `OC(CCN1CCCCC1)(c1ccccc1)C1CC2C=CC1C2` (stereo not given), the Potency is reported as “inactive”.
In the case of `O=C1CCCCCCCCCCCN1`, the Potency is reported as “inactive”.
For `COC(=O)c1c(Cl)c(Cl)c(C(=O)OC)c(Cl)c1Cl`, the Potency was “inactive”.

First: N#Cc1ccc(C2CCCc3cncn32)cc1 (stereo not given)
Second: c1ccc(CC2=NCCN2)cc1
The “activity, negative = cytotoxicity” value of the first is higher: 5% [at 39.1 µM] for the first, -8.23% [at 39.1 µM] for the second.

With `NS(=O)(=O)c1cc(C(=O)O)cc(N2CCCC2)c1Oc1ccccc1` the “activity, negative = cytotoxicity” value was 23.2% [at 39.1 µM].

First: CCOC(C)(C)C
Second: O=C(O)CCCl
The “activity, negative = cytotoxicity” value of the first is lower: 16.8% [at 95.3 µM] for the first, 18.3% [at 95.3 µM] for the second.

For `CCCCCCCCCCCCCC=O`, the activity, negative = cytotoxicity was 13.3% [at 8.08 µM].

experiment: qHTS assay for small molecule disruptors of the mitochondrial membrane potential - cell viability (AID 720634); details: HepG2 viability, ATP luminescence (CellTiter-Glo), 1 h; series mostly up to 83.2 µM; activity change, negative = cytotoxicity: at the top concentration;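 note: human HepG2 liver cancer cells; nearly all actives have a fitted effect of over 20% in size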
Procedure, shortened: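 In this qHTS format, HepG2 cells plated overnight were pinned with compound, incubated 1 hr, and assayed for ATP luminescence with CellTiter-Glo after m-MPI dye addition.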

First: COc1nc(N)nc2c1ncn2[C@@H]1O[C@H](CO)[C@@H](O)[C@@H]1O
Second: COC(=O)[C@@H](N)Cc1ccc(O)c(O)c1
The “activity change, negative = cytotoxicity” value of the first is higher: 9.42% for the first, 5.48% for the second.

Compared with `CC(C)(C)NCCNC(C)(C)C`, `CC(C)CNCC(C)C` is higher in “activity change, negative = cytotoxicity” value: -11.2% for the first, 8.18% for the second.

Compared with `CCSC(=O)N(CC(C)C)CC(C)C`, `CC(C[N+](C)(C)C)OC(N)=O` (stereo not given) is lower in “activity change, negative = cytotoxicity” value: 5.73% for the first, -4.14% for the second.

First: CC1(C)CO[C@@H](CC(=O)O)CN1
Second: CCN1CCC[C@H]1CNC(=O)c1c(O)c(Cl)cc(Cl)c1OC
The “activity change, negative = cytotoxicity” value of the first is higher: 13.8% for the first, -3.53% for the second.

Compared with `O=C1NC(=O)[C@@]2(CCOc3ccc(F)cc32)N1`, `CCCN(CCC)CCc1cccc2c1CC(=O)N2` is higher in “activity change, negative = cytotoxicity” value: 3.94% for the first, 4.54% for the second.

Going from `N[C@H]1CN(c2c(F)cc3c(=O)c(C(=O)O)cn(C4C[C@H]4F)c3c2Cl)CC12CC2` (stereo not given in full) to `COc1ccc2c(c1)c(CC(=O)OCC(=O)O)c(C)n2C(=O)c1ccc(Cl)cc1`, the “activity change, negative = cytotoxicity” value falls from 5.07% to -6.74%.

Going from `CCCCCCCCCCCCN(CCCCCCCCCCCC)CCCCCCCCCCCC` to `CC/C=C\CC/C=C/C(OCC)OCC`, the “activity change, negative = cytotoxicity” value falls from 7.53% to -2.94%.

First: O=C(O)CCCc1ccccc1
Second: NC(=O)Nc1ccccc1
The “activity change, negative = cytotoxicity” value of the first is lower: 5.48% for the first, 14.5% for the second.

Compared with `O=C(O)c1ccccc1OP(=O)(O)O`, `CC(=O)c1ccccc1O` is higher in “activity change, negative = cytotoxicity” value: 8.91% for the first, 12.2% for the second.

First: C=CCS(=O)(=O)O
Second: CCOC(=O)c1cccc(N)c1
The “activity change, negative = cytotoxicity” value of the first is higher: 8.32% for the first, -8.7% for the second.

First: CN(C(=O)c1c(O)c2ccccc2n(C)c1=O)c1ccccc1
Second: NC(=O)COCCN1CCN(C(c2ccccc2)c2ccc(Cl)cc2)CC1 (stereo not given)
The “activity change, negative = cytotoxicity” value of the first is lower: 6.11% for the first, 9.28% for the second.

Going from `CCC(=O)OC(C)c1ccccc1` (stereo not given) to `N[C@H](C(=O)O)c1ccc(O)cc1`, the “activity change, negative = cytotoxicity” value falls from 0.626% to -7.44%.

First: CCCc1cc(C(N)=S)ccn1
Second: CCCN1CCCC[C@H]1C(=O)Nc1c(C)cccc1C
The “activity change, negative = cytotoxicity” value of the first is lower: -12.6% for the first, 4.27% for the second.

Compared with `Nc1cc(=O)[nH]c(N)n1`, `N=C(N)c1ccc(OCCCOc2ccc(C(=N)N)cc2)cc1` is higher in “activity change, negative = cytotoxicity” value: 3.42% for the first, 8.06% for the second.

With `COCCc1ccc(OCC(O)CNC(C)C)cc1` (stereo not given) the Potency was “inactive”.
With `CO[Si](CCCOCC1CO1)(OC)OC` (stereo not given) the Potency was “inactive”.
With `COc1c(N2C[C@@H]3CCCN[C@@H]3C2)c(F)cc2c(=O)c(C(=O)O)cn(C3CC3)c12` the Potency was “inactive”.
With `OC(CCN1CCCCC1)(c1ccccc1)C1CC2C=CC1C2` (stereo not given) the Potency was “inactive”.
In the case of `O=C1CCCCCCCCCCCN1`, the Potency is reported as “inactive”.
With `COC(=O)c1c(Cl)c(Cl)c(C(=O)OC)c(Cl)c1Cl` the Potency was “inactive”.

First: N#Cc1ccc(C2CCCc3cncn32)cc1 (stereo not given)
Second: c1ccc(CC2=NCCN2)cc1
The “activity change, negative = cytotoxicity” value of the first is higher: 5.21% [at 39.1 µM] for the first, -12.7% [at 39.1 µM] for the second.

For `NS(=O)(=O)c1cc(C(=O)O)cc(N2CCCC2)c1Oc1ccccc1`, the “activity change, negative = cytotoxicity” value was -7.49% [at 39.1 µM].

Compared with `CCOC(C)(C)C`, `O=C(O)CCCl` is lower in “activity change, negative = cytotoxicity” value: 6.73% [at 95.3 µM] for the first, 5.9% [at 95.3 µM] for the second.

For `CCCCCCCCCCCCCC=O`, the activity change, negative = cytotoxicity was 12.2% [at 8.08 µM].
